Experimental data: the supplement of paper PMC6555819

What was measured:
Assay in all cases: PBM binding z-score (relative to random genomic background probes); higher = stronger binding; sequences stand for … in GC…GCGATTGACAGCGTAGAATGAAGG
[1] = system: FXR:RXRa (NR concentration 270 nM, RXRa partner concentration 90 nM)
In short: (§1)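 Binding z-scores take random background probes as their reference. They come from custom Agilent 4×180K protein-binding microarrays incubated 1 h with ligand-free nuclear receptor dimers, with antibodies against each partner (one per run) detecting binding. Scanned fluorescence was regression-normalized.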

[2] = system: LXRa:RXRa (NR concentration 270 nM, RXRa partner concentration 90 nM)
In short: as §1

[3] = system: LXRa homodimer (NR concentration 270 nM)
In short: as §1

[4] = system: LXRb:RXRa (NR concentration 270 nM, RXRa partner concentration 90 nM)
In short: as §1

[5] = system: LXRb homodimer (NR concentration 270 nM)
In short: as §1

[6] = system: PPARa:RXRa (NR concentration 270 nM, RXRa partner concentration 90 nM)
In short: as §1

[7] = system: PPARg:RXRa (NR concentration 180 nM, RXRa partner concentration 90 nM)
In short: as §1

[8] = system: PPARg:RXRa 270nM:90nM, anti-RXR (NR concentration 270 nM, RXRa partner concentration 90 nM)
In short: as §1

[9] = system: PPARg:RXRa 30nM:10nM, anti-RXR (NR concentration 30 nM, RXRa partner concentration 10 nM)
In short: as §1

[10] = system: PPARg:RXRa 90nM:30nM, anti-RXR (NR concentration 90 nM, RXRa partner concentration 30 nM)
In short: as §1

[11] = system: PPARg:RXRa DBDmut IVT, anti-RXR (DBD mutation: RXRa K156A/R161A, NR concentration 270 nM, RXRa partner concentration 90 nM)
In short: as §1

[12] = system: PPARg:RXRa IVT, anti-PPARg (NR concentration 270 nM, RXRa partner concentration 90 nM)
In short: as §1

[13] = system: PPARg DBDmut:RXRa IVT, anti-PPARg (DBD mutation: PPARg1 K132A/R137A, NR concentration 270 nM, RXRa partner concentration 90 nM)
In short: as §1

[14] = system: PPARg DBDmut IVT, anti-PPARg (DBD mutation: PPARg1 K132A/R137A, NR concentration 270 nM)
In short: as §1

[15] = system: PPARg homodimer (NR concentration 180 nM)
In short: as §1

[16] = system: PXR:RXRa (NR concentration 270 nM, RXRa partner concentration 90 nM)
In short: as §1

[17] = system: PXR homodimer (NR concentration 270 nM)
In short: as §1

[18] = system: RARa:RXR (NR concentration 270 nM, RXRa partner concentration 90 nM)
In short: as §1

[19] = system: RARa homodimer (NR concentration 270 nM)
In short: as §1

[20] = system: RARb:RXRa (NR concentration 270 nM, RXRa partner concentration 90 nM)
In short: as §1

Sequence	PBM binding z-score [1]	PBM binding z-score [2]	PBM binding z-score [3]	PBM binding z-score [4]	PBM binding z-score [5]	PBM binding z-score [6]	PBM binding z-score [7]	PBM binding z-score [8]	PBM binding z-score [9]	PBM binding z-score [10]	PBM binding z-score [11]	PBM binding z-score [12]	PBM binding z-score [13]	PBM binding z-score [14]	PBM binding z-score [15]	PBM binding z-score [16]	PBM binding z-score [17]	PBM binding z-score [18]	PBM binding z-score [19]	PBM binding z-score [20]
CTCGAAAGGTCGGTTGAGGGGAGTATACGGATAA	2.57	1.35	-0.151	1.35	0.377	2.39	0.359	0.861	-0.0851	0.567	-0.0517	0.459	0.19	0.356	0.859	1.51	-0.0252	1.79	-0.0195	3.02
TGATTGAGGTTAAAGATCAGGGAACGTGGCGTCG	3.41	2.42	0.0848	1.85	0.589	4.47	5.23	5.82	4.22	5.94	1.62	3.15	1.39	1.52	0.865	1.96	0.148	2.95	0.729	2.24
CGAACTAGGTCAGAACAGGACAGTGCAGGATGAT	1.66	0.725	-0.124	0.147	-0.225	3.08	5.1	4.39	1.84	3.81	7.46	7.27	0.839	0.368	1.18	0.783	0.225	0.999	0.221	2.96
GCTCGGAGGACAAGGTAAGAGCTTTGTCCGTAGA	-0.326	-0.633	-0.985	-0.8	-1.57	-0.331	-0.742	-0.267	-0.952	-0.841	-0.716	-0.298	-1.26	-1.29	-1.16	-0.574	-1.14	-0.493	-1.14	0.88
AGAACGAGGGCAATGAGTTGATAGCACGGGTGGC	0.227	0.258	-0.336	-0.187	-0.464	1.14	1.4	0.948	0.0396	0.43	3.48	2.48	0.306	0.0167	0.0111	1.54	2.95	0.443	0.212	2.04
GCTGCTAGGGCAACTGATGGTCAGCTAAAGCTCG	-0.599	-0.0812	-0.858	-0.846	-0.673	-0.536	-0.394	-0.642	-1.04	-0.914	2.82	1.23	-0.683	-1.08	-0.93	-0.816	-0.96	-0.619	-1.23	1.56
ACTAGTTGGTCTGCTGAGGTCACACACAATTCGG	2.8	2.9	1.91	3.28	0.53	3.39	1.35	1.95	0.572	1.35	0.557	1.95	0.686	1.46	2.32	4.42	1.43	3.73	0.842	3.2
ACTATTAGTTGAGACGAGAGCAACCGATAGGTTG	-0.0812	-0.233	-0.161	-0.216	0.14	-0.533	0.493	-0.133	0.37	0.081	-0.112	-0.0541	0.442	0.157	0.139	-0.467	-0.273	-0.313	0.747	-0.263
CCTCGGAGGATAACAGGAGGTCAGAGCTGCCAGA	0.758	2.44	2.34	1.24	-0.35	1.61	0.275	-0.114	-0.739	-0.596	-0.616	0.0476	-0.938	-1.92	1.75	1.78	0.657	2.39	0.565	1.99
CAAACTCGGTCAAGAGGTCAAAGTCCGCTTCCCG	6.2	5.96	6.55	5.13	1.61	5.82	5.83	5.99	3.41	5.47	4.29	5.27	1.06	1.86	4.18	5.89	2.01	6.63	1.95	5.01
CCTACTGGGACATTCAGAGGTCATTGATCATATG	3.08	4.71	7.13	4.05	1.06	3.74	2.3	3.13	0.845	2.31	4.26	3.96	0.709	0.697	3.07	5.15	3.43	4.96	1.35	3.11
GCAGACCGGTGAAACGCAGGTAACTCAGGGTGGC	-0.668	-0.615	-0.629	-0.971	-1.86	-1.17	-0.0428	-1.18	-1.16	-1.16	-0.72	-0.532	-1.77	-1.81	-1.43	-0.781	-1.17	-0.497	-1.38	-0.191
TCATATAGGTAAATGCTAGGAGAAAGTCCGATCT	0.665	0.615	0.0582	0.346	0.0208	0.892	0.807	2.25	3.95	3.15	3.74	1.59	1.52	1.09	0.813	0.458	0.215	0.385	0.843	0.136
CCGTGTAGGTTATGGGGCATTCAGGCAACGGTGA	0.503	0.731	0.151	0.984	0.31	2.13	2.03	3.57	1.74	3.16	2.12	2.67	-1.11	-0.904	1.42	0.0818	-0.178	0.761	0.31	1.33
AGTCAAAGTTCACTAGGTATCGTAAGATTCAGCT	4.92	5.04	3.27	2.98	1.09	4.19	6.03	5.82	2.96	5.12	1.2	3.6	1.14	1.1	2.46	4.04	3.44	2.8	1.06	4.7
CCTTACGGGTCACAGACAGGTTATAGCATTTGGA	5.55	4.19	0.611	3.84	0.0624	5.36	5.74	5.16	2.14	3.99	3.72	4.63	1.16	0.89	2.76	3.87	0.387	4.91	0.967	4.01
TTACCAAGGTGAGCTGAGGTCGGTGATCCAACTC	0.603	0.222	-0.197	0.0956	-1.13	1.07	0.209	0.517	-0.0845	0.37	0.759	1.6	-0.343	-0.369	-0.703	2.47	-0.308	1.19	-0.395	1.52
TCGAGTAGGTTAGTCGGGGCAATCAGCCAACATA	0.297	-0.165	-0.263	0.224	-1.01	0.796	0.0628	0.946	1.01	0.797	2.37	2.34	-0.202	-1.1	-0.0632	0.138	-0.459	0.453	-0.959	0.473
TCTATCAGTTGATTAGGGCAACCGAAACAGCGGA	-0.144	0.15	-0.239	0.101	0.266	0.978	0.346	1.61	3.34	2.54	1.54	1.42	0.737	0.547	-0.273	0.154	-0.238	0.11	-0.12	0.747
TAGCCTAGGTCATTGGGCCAGCATAGTACGCATC	3.88	3.2	0.466	1.87	-0.0227	3.46	3.57	3.71	0.617	2.5	2.61	3.89	0.103	-0.682	0.524	1.58	-0.351	2.11	-0.399	3.64
ATCTCTAGGTAAAGATAGTTGAGTGAATGCAAAT	0.323	0.358	-0.0172	0.23	0.435	0.437	0.538	0.246	0.222	0.29	2.14	1.82	1.87	0.639	0.295	0.221	0.497	0.592	1.46	-0.0235
GGAACGAGGGCAAAGTTGATGGCATCTGTCGACG	1.36	1.13	-0.0159	0.949	-0.264	4.09	6.37	6.89	5.45	6.81	4.48	4.33	0.423	0.295	0.411	1.39	0.213	1.59	-0.52	2.48
TCTTGTAGATCAATTGAGGTTAAGAAAGTGCGCT	1.19	2.94	0.265	1.56	-0.0639	1.74	-0.433	1.68	2.94	2.2	2.06	1.34	0.476	0.929	0.486	2.84	0.38	1.68	0.164	0.758
GCTCGGAGGACAGGGTCAGAGCTTTGTCCGTAGA	1.13	0.858	-0.746	0.906	-1.08	2.62	-0.204	0.469	-0.854	0.00374	-0.294	0.104	-1.35	-1.12	-0.0128	1.22	-0.77	2.28	-1.04	2.55
CCTCGGAGGACAGAATGTCAGAGCTGTCCGCTTT	-0.31	-0.467	-0.713	-1.01	-0.428	-0.27	-0.416	-0.901	-0.655	-1.09	-0.17	-1.04	-1.38	-1.68	0.0941	-0.762	-0.458	-0.687	-0.242	0.241
GATACAGGGTTAAGGCCAGAGTACGCGTATTGAT	1.24	0.758	-0.124	0.741	-0.621	2.23	1.45	1.5	0.167	0.884	0.369	1.16	0.272	-0.564	0.996	0.615	0.108	1.28	0.426	1.7
AGAATGAGCTTACCAAAGATCAGGGAAACGCTTG	-0.649	-0.433	-0.203	-0.523	-0.394	-0.401	0.53	0.206	0.32	-0.0483	-0.815	-0.433	-0.258	-0.198	-0.572	-0.428	-0.462	-0.0887	-0.255	-0.501
CCTAGCAGGCCAATCCGGGTCACTCAAGGCTTGA	2.13	1.84	-0.396	1.47	-0.923	2.78	0.787	1.02	-0.565	0.469	2.27	2.8	-1.26	-0.765	0.726	2.79	-0.246	2.23	-0.442	1.63
